Assay results from ChEMBL document CHEMBL3988442, “University of Dundee, Small-Polar-MMV Screening Library” (2021).
Hit rate of the full screen: of about 48,000 compounds, about 13,000 (27%) showed an effect of 50% or more. The list shows a part of the results.

These compounds were tested on Wolbachia pipientis (assay: Anti-Wolbachia Cell-Based Screen). Details: 5 µM.
Type: functional
Parameters: scale not given: in the data most compounds retested in dose-response had high values

SMILES	Percent Effect [%]
Cc1noc(C)c1CN(C)C(=O)C1CCCCN1S(C)(=O)=O (stereo not given)	-0.5133
COc1cccc(N2CCN(C(=O)C(O)c3ccccc3Cl)CC2=O)c1 (stereo not given)	0.2128
CN(C)CCOCc1nnc2n1CCN(CC1CC1)CC2.O=C(O)C(F)(F)F.O=C(O)C(F)(F)F	103.3
CCn1ccnc1CN1CCCN(C(=O)c2cccc(C#N)c2)CC1	-3.279
CCc1nc(CSCc2csc(CS(C)(=O)=O)n2)cs1	115
Cn1ccnc1CN1CCCC(Cc2ccccn2)C1 (stereo not given)	-12.05
CCOC(=O)NC(CNC(=O)c1ncccn1)CC(C)C (stereo not given)	3.45
OC(CNCCn1cccn1)c1ccc2c(c1)OCCO2 (stereo not given)	4.861
O=C(Cc1ccccc1C(F)(F)F)N1CCC2(CC1)[C@H](O)C[C@@H]2O	113.5
CNc1ccc(CC2CCCN(C(=O)c3cnco3)C2)nn1 (stereo not given)	129.2
CS(=O)(=O)NCC1CCCN(C(=O)Nc2ccccc2N2CCCC2)C1 (stereo not given)	96.01
Cc1ccc(NC2(C(=O)NCCCN)CCCC2)cc1	-6.352
CCSc1ccc(C(=O)N2CC[C@](O)(CC)[C@H](O)C2)s1	107.9
Cc1cc(S(=O)(=O)N2CCCN3CCCC3C2)ccc1F (stereo not given)	-4.296
COc1ccc(C(=O)N(Cc2cnn(C)c2)C(C)C)cc1Br	9.999
N#Cc1ccc(F)c(CN2CCCC2Cn2cnc3ccccc32)c1 (stereo not given)	-5.507
CC(C)C(c1cccnc1)N(C)C(=O)Cc1ccc(O)cc1 (stereo not given)	-17.69
Cc1cc(C)c2c(c1)C(NC(=O)CSCC(N)=O)CCO2 (stereo not given)	-11.46
CC(=O)N1CCC(c2nnc3ccc(C(=O)NCC(C)C)cn23)C1 (stereo not given)	-18.5
Cc1cc(C)cc(N(CCC#N)C(=O)CN2CCCC2c2cccs2)c1 (stereo not given)	-27.93

SMILES	Percent Effect [%]
c1ccc2[nH]c(C3CCN(Cc4noc(C5CC5)n4)CC3)cc2c1	-4.924
CNC(=O)CCN(C)c1nc(-c2ccncc2)nc2c1CCNC2	97.6
CCn1ccnc1CN1CCN(c2nccc(OC)n2)CC1C (stereo not given)	-24.68
O=C(CCC1CCCO1)NS(=O)(=O)c1ccc(Cl)cc1 (stereo not given)	-0.06204
Cc1cccc(-c2nc(C)nn2CC(=O)NC(C)C)c1	108.3
O=C(O)C(F)(F)F.O=C(O)C(F)(F)F.O=C(O)C(F)(F)F.O=C(c1ccncc1)N1CCN(Cc2cccnc2)c2ncccc2C1	105.3
COc1cccc(CCC2CCCN(C(=O)C3=NN(C)C(=O)CC3)C2)c1 (stereo not given)	3.443
CNC(=O)[C@@H](c1ccccc1OC)N1CCC[C@H]1C(=O)NC(C)(C)C.Cl	1.665
COCC1CC2(CCN(C(=O)c3cccn3C)CC2)CN1C(C)C (stereo not given)	-8.006
O=C1N[C@@H]2CCN(C(=O)C3CC3)[C@@H]2C(=O)N1c1ccc(F)cc1	-5.922
Cc1ccc(C)c(NC(=O)C(C)N2CCCN(c3nccs3)CC2)c1 (stereo not given)	18.26
Cc1ccc(-c2cn[nH]c2C2CCCN(c3cc(N)ncn3)C2)cc1 (stereo not given)	-31.64
CC(C(=O)NCCCn1ccnc1)n1cc(Br)cn1 (stereo not given)	2.347
CC(C)CC(=O)N1CCCn2cnc(CN3CCCC3=O)c2C1	1.077
COc1ccc(C(=O)NC2CC2)c(OC2CCN(CC3CC3)CC2)c1	4.837
Cc1nn(C)c(C)c1C1CCCN1C(=O)CCNS(C)(=O)=O (stereo not given)	101.1
Cc1ccc(S(=O)(=O)N2Cc3c(CN(C)C)nn(C)c3C2)cc1	-16.71
c1cc(CN2CCC(c3ccncc3)CC2)cc(Cn2cccn2)c1	-4.875
COc1cc(-c2n[nH]c(CN)n2)cc(OC)c1OC	105.2
Cc1nnc(NC(=O)CSCc2cc(=O)n3ccccc3n2)s1	113.7
